From the supplement of paper PMC6555819

Key:
Assay in all cases: PBM binding z-score (relative to random genomic background probes); higher = stronger binding; sequences stand for … in GC…GCGATTGACAGCGTAGAATGAAGG
[1] = system: FXR:RXRa (NR concentration 270 nM, RXRa partner concentration 90 nM)
Outline: (§1)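 For binding z-scores, the reference was random background probes on custom Agilent 4×180K protein-binding microarrays. These arrays were incubated 1 h with ligand-free nuclear receptor dimers in PBS pH 7.4, 2% milk, 0.02% Triton X-100, 1 mM DTT, 0.2 mg/mL BSA and 0.4 mg/ml salmon testes DNA. Fluorescence was scanned after antibody detection of each partner (one per run) and regression-normalized.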

[2] = system: LXRa:RXRa (NR concentration 270 nM, RXRa partner concentration 90 nM)
Outline: as §1

[3] = system: LXRa homodimer (NR concentration 270 nM)
Outline: as §1

[4] = system: LXRb:RXRa (NR concentration 270 nM, RXRa partner concentration 90 nM)
Outline: as §1

[5] = system: LXRb homodimer (NR concentration 270 nM)
Outline: as §1

[6] = system: PPARa:RXRa (NR concentration 270 nM, RXRa partner concentration 90 nM)
Outline: as §1

[7] = system: PPARg:RXRa (NR concentration 180 nM, RXRa partner concentration 90 nM)
Outline: as §1

[8] = system: PPARg:RXRa 270nM:90nM, anti-RXR (NR concentration 270 nM, RXRa partner concentration 90 nM)
Outline: as §1

[9] = system: PPARg:RXRa 30nM:10nM, anti-RXR (NR concentration 30 nM, RXRa partner concentration 10 nM)
Outline: as §1

[10] = system: PPARg:RXRa 90nM:30nM, anti-RXR (NR concentration 90 nM, RXRa partner concentration 30 nM)
Outline: as §1

[11] = system: PPARg:RXRa DBDmut IVT, anti-RXR (DBD mutation: RXRa K156A/R161A, NR concentration 270 nM, RXRa partner concentration 90 nM)
Outline: as §1

[12] = system: PPARg:RXRa IVT, anti-PPARg (NR concentration 270 nM, RXRa partner concentration 90 nM)
Outline: as §1

[13] = system: PPARg DBDmut:RXRa IVT, anti-PPARg (DBD mutation: PPARg1 K132A/R137A, NR concentration 270 nM, RXRa partner concentration 90 nM)
Outline: as §1

[14] = system: PPARg DBDmut IVT, anti-PPARg (DBD mutation: PPARg1 K132A/R137A, NR concentration 270 nM)
Outline: as §1

[15] = system: PPARg homodimer (NR concentration 180 nM)
Outline: as §1

[16] = system: PXR:RXRa (NR concentration 270 nM, RXRa partner concentration 90 nM)
Outline: as §1

[17] = system: PXR homodimer (NR concentration 270 nM)
Outline: as §1

[18] = system: RARa:RXR (NR concentration 270 nM, RXRa partner concentration 90 nM)
Outline: as §1

[19] = system: RARa homodimer (NR concentration 270 nM)
Outline: as §1

[20] = system: RARb:RXRa (NR concentration 270 nM, RXRa partner concentration 90 nM)
Outline: as §1

Sequence	PBM binding z-score [1]	PBM binding z-score [2]	PBM binding z-score [3]	PBM binding z-score [4]	PBM binding z-score [5]	PBM binding z-score [6]	PBM binding z-score [7]	PBM binding z-score [8]	PBM binding z-score [9]	PBM binding z-score [10]	PBM binding z-score [11]	PBM binding z-score [12]	PBM binding z-score [13]	PBM binding z-score [14]	PBM binding z-score [15]	PBM binding z-score [16]	PBM binding z-score [17]	PBM binding z-score [18]	PBM binding z-score [19]	PBM binding z-score [20]
CATAGAGGGTCAGCTAGGCCAGAGTAGGGACGGC	3.11	2.04	-0.237	1.37	0.495	3.45	2.23	2.06	0.47	1.23	1.42	2.21	0.395	0.25	1.26	1.2	-0.122	1.9	-0.0533	3.82
TCGAGTAGGTTACCAATGGGGCATACAGCTTTCT	0.164	1.55	-0.441	1.04	-0.663	1.18	0.984	1.68	1.27	1.28	3.13	3.01	-0.185	-0.3	-0.0294	0.327	-0.38	0.453	-0.62	0.89
ACTATTAGTTGACTTAGGGCCACCGATACGACGC	0.803	0.394	0.324	0.152	0.713	0.121	1.07	0.422	0.18	0.363	0.373	0.728	1.68	1.42	0.408	0.124	0.0401	0.753	0.459	0.755
TCAGACAGGTTAAGGTAACTCAGGTACGCAGTCG	1.49	2.63	0.305	1.79	0.039	1.93	0.858	2.5	4.03	3.21	2.56	0.69	0.624	0.18	1.1	1.1	0.461	1.54	0.655	1.51
TGAAAGAGGTTATAAGATCAGGGAACGTTGCAAA	2.03	1.91	-0.395	1.33	-0.331	2.91	1.11	1.46	0.81	1.12	-0.304	0.748	-0.617	0.266	0.0455	0.781	-0.571	1.59	-0.227	1.56
TCGAGTAGGTTAGCAATGGGGCATTCAGCTTTCT	-0.119	0.188	-0.715	0.235	-0.623	0.539	-0.248	0.643	1.08	1.09	2.43	1.46	-0.902	-1.37	-0.285	-0.264	-0.747	-0.123	-0.474	0.542
CCGCCTGGGGCATAAGGTTACCATAAGCCAGCCC	0.396	2.13	-0.0987	0.843	-1.3	1.3	0.507	0.996	-0.661	0.461	-0.446	-0.147	-2.09	-2.48	0.35	0.37	-0.511	1.52	-0.89	1.68
CCTCGTTGGTCAAGGTCACACACGCTATAGGTAC	4.27	4.25	2.8	3.8	1.08	4.07	2.47	3.17	0.974	2.24	1.3	2.58	1.08	-0.102	3.26	4.25	1.82	4.63	2.69	4.18
ACTAGTTGGTCAGCTGAGGGCACACACAATTCGG	0.819	0.0659	0.172	0.183	-0.0227	0.606	0.887	0.572	0.27	0.385	0.794	1.19	-0.0581	0.654	0.538	2.26	0.211	1.13	-0.0752	1.73
TCATGTAGGTAAACAGGTGAAAGTCCGTAAGTTA	0.441	0.537	-0.185	0.487	-0.709	2.46	3.06	3.74	3.38	3.64	4.93	5.27	0.599	0.663	1.08	0.463	0.296	0.664	0.834	0.451
TGAATGAGGTTAAAGATCAGCGAACGTGGCGTCG	2.99	2.46	-0.568	1.62	0.0932	4.55	5.87	6.26	5.47	6.67	2.09	3.38	1.34	0.131	0.5	1.89	-0.0611	2.82	-0.162	1.88
ATATGTAGGTTCAGGGTCATTCAGGTTGGTTCGC	4.82	4.56	2.81	4.44	1.46	5.2	7.3	7.14	6	7.46	3.41	4.69	1.38	1.25	3.72	5.44	5.1	5.15	2.39	3.41
GCTAGCAGGCCATTTGGGGCACTCAATGACGGGC	-0.254	-0.719	-0.424	-0.753	-0.89	-0.000395	0.377	-0.278	-0.304	-0.0904	1.12	0.8	-0.58	-1.74	-0.698	-0.594	-0.802	-0.159	-1.06	0.199
CCTAGCAGGCCAATCTGGCTCACTCAAGGCTTGA	-0.716	-0.911	-0.459	-0.999	-0.737	-0.434	-0.54	-0.642	-0.916	-1.12	1.35	0.117	-2.07	-1.06	-0.294	-0.913	-1.16	-0.795	-0.522	-0.16
CGTCAAAGTTCAAGGGAACGTAACAGAAAGCAGC	6.3	5.44	2.42	3.12	0.895	4.42	3.85	4.64	1.76	3.48	0.445	1.36	0.481	1.2	2.69	3.89	2.32	3.09	1.28	5.11
CGTCCAAGGTCATAGGAGGTCTGTGAAGACAGAT	7.54	5.3	0.925	4.01	0.481	5.64	4.98	5.2	1.89	3.88	2.76	3.51	0.436	0.0298	2.07	4.86	1.09	4.27	0.26	5.05
CCTAGTTGGTCAAGGTCACAGACGCTATAGGTAC	4.56	3.92	1.56	3.6	0.603	4.38	3.54	3.88	1.54	2.79	2.26	3.92	0.729	0.0985	3.27	4.21	2.19	4.66	2.61	4.28
CGTCCAAGGTCAGCATGTCAGTGAAAGCGACGTG	5.06	3.16	-0.309	2.27	-0.251	4.07	2.43	3.09	0.443	1.45	2.52	2.35	-0.0905	-0.674	2.58	2.41	0.102	3.01	0.765	4.93
GAAACAGGGTCAAGGCCAGAGTACGCGTATTGAT	7.06	4.18	-0.0634	3.92	-0.239	6.22	6.82	6.19	3.1	5.15	4.14	5.29	1.43	1.01	2.18	4.41	0.162	4.58	0.267	4.73
TCGAGTAGGGTAGTCGGGGCATTCAGCCAACATA	-0.261	-0.324	-0.232	0.0407	-0.844	0.109	-0.307	0.468	0.525	0.442	1.33	0.997	-1.17	-0.743	0.299	-0.12	-0.394	-0.233	-0.527	0.0213
ATCGAAAGTTCGAGGTGAGTATAGAGAAAGGGAA	0.831	1	-0.204	0.703	-0.225	1.76	0.648	0.797	0.3	0.478	-0.474	0.844	0.383	0.642	0.238	0.98	0.157	1.01	-0.05	2.53
ATCTCTAGGTAACAAGTTCAGTTAAAGAGAGGAC	0.755	0.963	0.655	0.642	0.936	1.62	1.48	2.05	0.996	1.57	2.97	2.91	1.33	1.39	1.31	1.79	1.75	0.869	1.39	1.71
TCTATTAGTTGATTAGGGCTACCGAAACAGCGGA	0.263	0.345	-0.0589	0.351	0.304	0.505	0.0193	2.26	3.84	2.98	1.71	0.487	0.367	0.888	1.29	0.181	0.128	0.22	0.748	0.309
TCTAGTTGGTCAAAGGTCGCACACTCGAAATGCG	2.96	2.82	0.642	2.92	0.553	5.33	10.3	9.2	10.5	10.8	3.09	5.25	1.76	1.51	4.25	3.78	0.71	5.01	1.36	3.29
TCATATAGGTAAACAGGTGAAAGTTCGTAAGTTA	1.01	1.3	1.04	1.4	-0.228	4.15	7.28	6.52	5.93	7.06	4.94	5.28	1.8	1.15	1.88	2.07	2.12	2.61	2.02	1.25
ATGGAAAGGTCGACGAGGTGAGTATACACCGTTT	4.39	3.03	-0.133	2.47	0.238	4.12	2.69	2.93	1.17	1.95	0.338	1.89	0.736	1.01	1.38	2.96	0.609	3.54	0.422	3.73
